USP8 block – inhibitors of human USP8 deubiquitinase; purified USP8, Ub-rhodamine cleavage fluorescence, 30 min; inhibition, % at 20 µM; 4.2% of 47,000 active; AID 1645853, 2021; Ubiquitin carboxyl-terminal hydrolase 8 (Homo sapiens), P40818
Target sequence (P40818 whole entry, looked up): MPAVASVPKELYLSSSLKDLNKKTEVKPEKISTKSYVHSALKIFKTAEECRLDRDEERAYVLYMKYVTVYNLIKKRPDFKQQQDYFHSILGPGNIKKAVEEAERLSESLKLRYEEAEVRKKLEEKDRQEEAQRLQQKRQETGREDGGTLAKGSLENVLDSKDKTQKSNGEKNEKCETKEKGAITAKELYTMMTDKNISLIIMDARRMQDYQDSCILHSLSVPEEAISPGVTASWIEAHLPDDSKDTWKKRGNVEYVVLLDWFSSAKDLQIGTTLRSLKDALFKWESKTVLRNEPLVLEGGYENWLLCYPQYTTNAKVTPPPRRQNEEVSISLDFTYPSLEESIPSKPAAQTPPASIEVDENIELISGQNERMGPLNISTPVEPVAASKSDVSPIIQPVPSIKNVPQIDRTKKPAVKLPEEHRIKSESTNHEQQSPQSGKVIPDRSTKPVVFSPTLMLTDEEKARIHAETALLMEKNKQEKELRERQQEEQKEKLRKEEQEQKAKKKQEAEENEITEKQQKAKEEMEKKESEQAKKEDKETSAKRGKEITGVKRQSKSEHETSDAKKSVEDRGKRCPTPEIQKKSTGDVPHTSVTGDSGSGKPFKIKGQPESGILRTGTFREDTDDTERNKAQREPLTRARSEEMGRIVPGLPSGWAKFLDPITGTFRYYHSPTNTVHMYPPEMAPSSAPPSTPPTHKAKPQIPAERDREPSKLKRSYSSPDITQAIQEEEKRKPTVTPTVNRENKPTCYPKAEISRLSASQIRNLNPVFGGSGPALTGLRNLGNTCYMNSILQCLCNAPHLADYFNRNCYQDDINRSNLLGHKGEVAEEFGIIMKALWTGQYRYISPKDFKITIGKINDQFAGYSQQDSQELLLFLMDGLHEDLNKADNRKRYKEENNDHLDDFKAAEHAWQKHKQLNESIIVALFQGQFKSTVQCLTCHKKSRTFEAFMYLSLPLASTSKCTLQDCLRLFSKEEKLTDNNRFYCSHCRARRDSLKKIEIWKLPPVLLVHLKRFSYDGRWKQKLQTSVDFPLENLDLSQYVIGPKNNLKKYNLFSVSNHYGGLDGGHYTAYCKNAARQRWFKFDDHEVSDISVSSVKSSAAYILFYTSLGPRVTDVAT
USP7 inh – inhibitors of human USP7 deubiquitinase | purified USP7, Ub-rhodamine cleavage fluorescence | inhibition, % at 20 µM | 0.3% of 47,000 active | AID 1645854, 2021
USP10 inh – inhibitors of human USP10 deubiquitinase. Ubiquitin carboxyl-terminal hydrolase 10 (Homo sapiens), Q14694. inhibition, % at 20 µM. AID 1645856, 2021. 1.1% of 47,000 active. purified USP10, Ub-rhodamine fluorescence, 60 min
UCHL1 block – inhibitors of human UCHL1 deubiquitinase; inhibition, % at 20 µM; Ubiquitin carboxyl-terminal hydrolase isozyme L1 (Homo sapiens), P09936; 0.2% of 47,000 active; purified UCHL1, Ub-rhodamine cleavage fluorescence; AID 1645859, 2021
* = called active by the depositor. An excerpt weighted towards active compounds, which were near 4.6% of everything screened. Rule as the data show it: active = inhibition above about 30%; inactive = the rest.

SMILES | USP8 block | USP7 inh | USP10 inh | UCHL1 block
COC(=O)c1ccc2c(=O)n(CCCCCC(=O)NCCc3ccccc3Cl)c(=O)[nH]c2c1 | 43* | 15 | 53* | 0
COc1ccc(C2/C(=C(\O)c3ccccc3)C(=O)C(=O)N2c2nc3ccc(F)cc3s2)cc1 (stereo not given) | 8 | 1 | 41* | -2
Cc1ccc(-n2cc(C(=O)N3CCc4ccccc4C3)nn2)cc1 | 19 | 0 | 1 | -2
COc1ccccc1CC(=O)N1CCC(c2[nH]nc3nccnc23)CC1 | -17 | -2 | 0 | -2
CC1(C)CC2CC(C)(CN2Cc2c(O)ccc3ccccc23)C1 (stereo not given) | 87* | 1 | 0 | 2
CC(=O)N1CC[C@@H]2Oc3ccccc3S(=O)(=O)N(CC(C)C)[C@H]2CC1 | 1 | 0 | 1 | -1
O=C(Nc1ccc(Br)cc1)c1cc(=O)[nH]c2ccccc12 | 21 | 13 | 19 | 2
CC(=O)N1CC(=O)N(Cc2ccccc2)/C(=C/c2ccc(F)cc2)C1=O | 4 | -2 | -4 | -1
COc1ccc(C(=O)Nc2cccc(N3CCCCC3=O)c2)cc1 | 4 | 6 | 1 | 3
Cc1cccc(NC(=O)C2CC(=O)NC(N3CCN(c4ccccc4)CC3)=N2)c1 (stereo not given) | 34* | -3 | 3 | 2
Cc1cccc(-n2ccnc(SCC(=O)Nc3ccc(Cl)cc3F)c2=O)c1 | 49* | 17 | 22 | 4
O=C(Cn1cnc2cc(F)ccc2c1=O)N1c2ccccc2OCC1c1ccccc1 (stereo not given) | 6 | 3 | 1 | 5
NS(=O)(=O)c1ccc(NC(=O)C2Cc3ccccc3C(=O)O2)cc1 (stereo not given) | 36* | 4 | 18 | 1
O=C(Cc1ccc(F)cc1)N1CCC2(CC1)NCCc1[nH]cnc12 | 39* | 3 | -2 | -1
COc1ccc(NCc2nc3ccccc3n2Cc2ccccc2)cc1 | 90* | -25 | -3 | 3
CCC(C)N1CNc2c(c(=O)[nH]c(=O)n2Cc2ccco2)C1 (stereo not given) | 8 | 12 | 31* | 29
O=C(Cn1c(COc2ccccc2)nc2ccccc21)Nc1cc(Cl)cc(Cl)c1 | 73* | 21 | 16 | 8
N#Cc1nc(-c2ccc(COc3ccc(Cl)cc3)o2)oc1N1CCOCC1 | 0 | 0 | 1 | 7
CC(C)(CNc1nn2cnnc2c2ccccc12)N1CCOCC1 | 23 | 3 | 5 | 3
Cc1cccc(CNC(=O)C2CCCN(S(=O)(=O)N3CCCCC3)C2)c1 (stereo not given) | 32* | 4 | -1 | 5
Cc1ccc(C)c(Nc2nc3c(S(=O)(=O)c4ccccc4)nnn3c3ccccc23)c1 | 39* | 7 | 4 | 3
COc1cccc(C(=O)Nc2nc(-c3ccco3)c(-c3ccco3)s2)c1 | 62* | 50* | -8 | 52*
c1ccc(-c2cc3n(c2)CCc2cc4c(cc2-3)OCO4)cc1 | 21 | -12 | -3 | -13
CC(C)CC1Nc2ccc(C(=O)N3CCN(c4ccccn4)CC3)cc2NC1=O (stereo not given) | 53* | 8 | 4 | 5
Cc1ccc(C(=O)O)cc1NC(=O)C(Sc1cccc(NC(=O)c2cccc(Cl)c2)c1)c1ccccc1 (stereo not given) | 40* | -25 | 34* | 4
SMILES | USP8 block | USP7 inh | USP10 inh | UCHL1 block
Cc1cc(C(=O)COC(=O)c2cc(=O)[nH]c3ccccc23)c(C)n1CC1COc2ccccc2O1 (stereo not given) | -7 | -4 | -6 | -8
COc1ccccc1OCCCn1c(CNC(=O)c2ccco2)nc2ccccc21 | 3 | -4 | 1 | 0
COc1ccc2c(c1)nc(C(F)(F)F)n2C1CCN(C(=O)c2cccn2C)CC1 | 9 | 0 | 23 | 0
CCn1nnc2cc(-c3noc(CNC(=O)c4cccs4)n3)ccc21 | -234 | -2 | -5 | -5
Cc1ccc(COc2cc(C(=O)NCC3CCCO3)c3ccccc3n2)cc1 (stereo not given) | -14 | 2 | 2 | 0
CC(C)[C@H](NC(=O)C1(c2ccccc2)CCN(C(=O)[C@H]2CSCN2C(=O)OC(C)(C)C)CC1)C(=O)O | 3 | 0 | 2 | -3
Cc1cc(C)nc(-n2nc(C)cc2NC(=O)c2cccc(Cl)c2)n1 | -14 | 1 | 0 | -1
Cc1ccc(CNC(=O)CCc2c(C)nc3c(c(C)nn3-c3ccc(C)cc3)c2C)cc1 | 34* | 5 | 1 | 6
O=C(Nc1ccccc1F)c1sccc1Oc1ccc([N+](=O)[O-])cc1F | 87* | -3 | 9 | 4
CN1CCN(c2ncc3c(=O)n(Cc4ccco4)ccc3n2)CC1 | 1 | 2 | 3 | 2
COc1cccc(-c2cc3n(C)c(C)c(CCC(=O)NCc4ccco4)c(=O)n3n2)c1 | 53* | -43 | -7 | -1
O=C(c1ccc(F)cc1)[C@@H]1[C@H](C(=O)OC(c2ccccc2)c2ccccc2)N2c3ccccc3C=CC2[C@@]12C(=O)Nc1ccccc12 (stereo not given in full) | -13 | -34 | -9 | -29
O=C(Cn1c(COc2ccccc2)nc2ccccc21)Nc1cc(Cl)ccc1Cl | 55* | 12 | 26 | 3
CCOC(=O)c1cc(OCC(=O)Nc2ccccc2)c2cc(Cl)ccc2n1 | 4 | 3 | 0 | -1
Cc1ccccc1NC(=O)Cn1cccc(-c2nc(-c3ccccc3)no2)c1=O | 28 | 4 | 0 | -5
CC(C)(C)OC(=O)N1CCN(C(=O)c2cc3c(s2)CN(C2CC2)C3)CC1 | 1 | -34 | 0 | 2
Cc1ccn2cc(-c3ccc(NC(=O)C(C)Oc4ccccc4)cc3)nc2n1 (stereo not given) | 40* | 8 | 13 | 0
COc1ccc2[nH]c3c(c2c1)CCN1C(=O)N(c2ccccc2C(=O)NCC2CCCO2)C(=O)[C@]31C (stereo not given in full) | -34 | -4 | -1 | -2
O=C(CSc1nc2ccccc2n1S(=O)(=O)c1ccc(Br)cc1)Nc1ccc(Br)cc1F | 14 | 0 | 7 | 5
O=C(NC1CC1)c1nc(-c2cn(-c3ccc(Cl)cc3)nn2)no1 | 40* | 12 | 6 | 1
O=C1OC[C@@H]2CCN(Cc3cncc(F)c3)C[C@H]2N1Cc1ccccc1 | 0 | 3 | 1 | -1
COc1cccc(CN2C(=O)c3cc4ccccc4n3CC2(C)C(=O)NC2CCCC2)c1 (stereo not given) | 35* | 5 | 18 | 6
Cc1ccccc1OCCN1C(=O)C2CN(C(N)=O)CCN2C1=O (stereo not given) | 42* | 2 | 6 | 4
Cc1nnc(NC(=O)C2CCN(c3ccc(S(N)(=O)=O)cc3[N+](=O)[O-])CC2)o1 | 19 | 43* | 62* | 36*
O=C(Oc1coc(CSc2ncccn2)cc1=O)c1c(F)cccc1F | 46* | 0 | 6 | 4
O=C(NCC1CC1)c1nc2c(o1)CN(CC1CC1)C2 | -48 | 5 | 0 | 1

Screening data as filed in PubChem BioAssay.
